Drawing on PubChem BioAssay, this text covers composite z-score and z-score for 4 compounds.

Activity calls are given as the source filed them. Unless noted, the rule behind the calls is not given here.

Assay [1] concerns Wnt5a (protein binding on small-molecule microarray). In words: Wnt5a binders on small-molecule microarray, primary screen, biophysical, 635/667 nm fluorescence (AID 1142).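 Note: fluorescence read at 667 nm with signal to noise per printed feature.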 Particulars: 635 nm fluorescence, higher = more signal.
Assay [2] can be described thus: cell viability in Huh7 cells, primary screen, cytotoxicity control for HCV replication inhibitor project, CellTiter-Glo luminescence, basal, 48 h (AID 1143).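 Note: Huh7 hepatoma cells carrying a hepatitis C replication reporter with no stimulus; test concentration not given here.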 Particulars: Huh7 HCV replicon, higher = more signal, called active from +8 up or from −8 down. A general note: In ATP-based viability assays light output follows the ATP content of the culture.
A short description of assay [3]: P. aeruginosa biofilm formation inhibitors, primary screen, PAO1 strain, BacTiter-Glo luminescence, LB-PBS (AID 1144). Particulars: 12 h, higher = more signal.
Assay [4] in a line: CREB reporter modulators without forskolin, primary screen, cell-based, PC12, CRE-LacZ reporter, unstimulated (AID 1145). Particulars: no forskolin, luminescence, 4.5 h, higher = more signal, called active from +8 up or from −8 down.
The nature of assay [5]: CREB reporter modulators under forskolin, primary screen, cell-based, PC12, CRE-LacZ reporter, forskolin-stimulated (AID 1146).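 Note: PC12 cells with 6xCRE LacZ reporter stimulated by forskolin 10 µM; beta-galactosidase reporter signal reflecting CREB driven transcription.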 Particulars: luminescence, 4.5 h, higher = more signal, called active from +8 up or from −8 down.
Assay [6] deals with Streptavidin (Streptomyces avidinii) (UniProt P22629). Nature of the assay: streptavidin binders on small-molecule microarray, primary screen, artefact control for SMM compound annotation, biophysical, 635/667 nm fluorescence (AID 1147).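 Note: signal reflects streptavidin binding to arrayed compounds as a control protein.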 To be noted: streptavidin binding, higher = more signal.
Assay [7] can be described thus: small-molecule binders of probe aInhba, primary screen, biochemical, small-molecule microarray, 635/667 nm fluorescence (AID 1148).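 Note: score merges 667nm spot fluorescence with signal-to-noise for antibody binding to printed compounds.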 To be noted: higher = more signal.
Assay [8] addresses Torsin-1A (Homo sapiens) (UniProt O14656). In words: torsin A binders from cell lysate, primary screen, small-molecule microarray, wild-type, 635/667 nm (AID 1149). To be noted: COS7 hTOR1A-WT lysate, 635 nm fluorescence, higher = more signal.
The target is the same in assay [9]. In words: small-molecule binders of mutant TOR1A in lysate, primary screen, cell lysate, small-molecule microarray, COS7 lysate, 635/667 nm fluorescence (AID 1150).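 Note: score pools 667 nm emission and signal to noise measuring lysate protein binding.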 Particulars: COS7 hTOR1A mutant lysate, 635 nm fluorescence, higher = more signal.
Assay [10] relates to Sonic hedgehog protein (Shh). In words: small-molecule binders of Shh protein, primary screen, biochemical, small-molecule microarray, 635/667 nm fluorescence (AID 1151).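 Note: Shh protein binding to compounds spotted on small-molecule microarray slides; score combines spot fluorescence intensity with signal-to-noise across triplicate slides.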 To be noted: small-molecule microarray binding, 635 nm fluorescence; higher = more signal.
The nature of assay [11]: E. coli DRC41 culture turbidity changes, primary screen, E. coli filamentation inducer project, strain DRC41, OD650, 48 h (AID 1152).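 Note: E. coli MC1000 strain DRC41 lacking acrAB efflux pump and sulA.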 Particulars: E. coli DRC41 (acrAB sulA), higher = more signal, called active from +8 up or from −8 down.
Assay [12] is described as follows: small-molecule binders of probe aLefty1, primary screen, biochemical, small-molecule microarray, 635/667 nm fluorescence (AID 1153).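 Note: score merges spot fluorescence with signal-to-noise ratio from the scanned slide images.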 Particulars: higher = more signal.
Assay [13] is described as follows: PSAC antagonists in infected red cells, primary screen, cell-based, P. falciparum Indochina, OD700, 1 h (AID 1154). Particulars: P. falciparum Indochina infected RBC osmotic lysis, higher = more signal, called active from +8 up or from −8 down.
Assay [14] is described as follows: PSAC antagonists in infected red cells, primary screen, cell-based, P. falciparum Indochina, OD700, 2 h (AID 1155).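 Note: lysis reports solute entry through the parasite surface anion channel PSAC; channel blockers reduce lysis of infected cells.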 Particulars: P. falciparum Indochina infected erythrocytes, osmotic lysis OD700; higher = more signal, called active from +8 up or from −8 down.
The nature of assay [15]: osmotic lysis modulators in infected erythrocytes, primary screen, PSAC antagonist project, cell-based, P. falciparum Indochina, OD700, 3 h (AID 1156). To be noted: higher = more signal, called active from +8 up or from −8 down.
Assay [16] can be described thus: PSAC antagonists in infected red cells, primary screen, cell-based, P. falciparum Indochina, OD700, 18 h (AID 1157). To be noted: P. falciparum Indochina infected erythrocytes, osmotic lysis OD700, 18 h; higher = more signal, called active from +8 up or from −8 down.
A short description of assay [17]: modulators of S6 phosphorylation in cells, primary screen, cell-based, A549, cytoblot, luminescence, serum-stimulated (AID 1158).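 Note: serum-stimulated A549 lung adenocarcinoma cells; signal is phosphorylated S6 detected by cytoblot immunostaining with HRP secondary.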 Particulars: A549 phospho-S6 cytoblot, 5 h, higher = more signal.
Assay [18] addresses NADPH oxidase 2 (Homo sapiens) (UniProt P04839). In words: NOX2-dependent H2O2 signal modulators, primary screen, NOX inhibitor project, cell-based, HEK293-NOX2, PMA-stimulated, Amplex Red fluorescence (AID 1159). Note: test concentration not given here. Particulars: 45 min, higher = more signal, called active from +8 up or from −8 down.
Assay [19] addresses NADPH oxidase 4 (Homo sapiens) (UniProt Q9NPH5). Nature of the assay: NOX4-dependent H2O2 signal modulators, primary screen, NOX inhibitor project, cell-based, HEK293-NOX4, tetracycline-induced, Amplex Red fluorescence (AID 1160). Particulars: 45 min, higher = more signal, called active from +8 up or from −8 down.
For assay [20], the target named is NADPH oxidase 5 (Homo sapiens) (UniProt Q96PH1). In words: NOX5-dependent H2O2 signal modulators, primary screen, NOX inhibitor project, cell-based, HEK293-NOX5, Amplex Red fluorescence (AID 1161). To be noted: HEK293-NOX5, ionomycin, 45 min, higher = more signal.
NADPH oxidase 5 (Homo sapiens), sequence (Q96PH1 whole entry, looked up): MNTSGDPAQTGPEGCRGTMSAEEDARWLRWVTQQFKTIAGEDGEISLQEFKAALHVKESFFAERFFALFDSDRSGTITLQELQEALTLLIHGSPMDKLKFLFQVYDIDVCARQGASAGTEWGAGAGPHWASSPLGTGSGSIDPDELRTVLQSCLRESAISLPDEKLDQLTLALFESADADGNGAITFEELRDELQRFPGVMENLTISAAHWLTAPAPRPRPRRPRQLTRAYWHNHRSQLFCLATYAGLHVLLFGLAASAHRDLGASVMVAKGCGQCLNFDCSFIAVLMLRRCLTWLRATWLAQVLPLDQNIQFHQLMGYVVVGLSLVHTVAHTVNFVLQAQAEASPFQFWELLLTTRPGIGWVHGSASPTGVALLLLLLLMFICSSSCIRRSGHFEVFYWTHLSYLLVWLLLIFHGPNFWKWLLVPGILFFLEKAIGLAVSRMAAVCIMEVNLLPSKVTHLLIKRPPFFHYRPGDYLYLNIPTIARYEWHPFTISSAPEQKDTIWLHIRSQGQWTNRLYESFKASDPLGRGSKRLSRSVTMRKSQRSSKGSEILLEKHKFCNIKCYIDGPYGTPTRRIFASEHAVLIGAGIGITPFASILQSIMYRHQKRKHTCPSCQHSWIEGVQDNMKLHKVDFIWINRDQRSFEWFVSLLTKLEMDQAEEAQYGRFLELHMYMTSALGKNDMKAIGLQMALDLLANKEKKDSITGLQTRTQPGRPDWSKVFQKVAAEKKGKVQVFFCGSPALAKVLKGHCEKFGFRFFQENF

NADPH oxidase 2 (Homo sapiens), sequence (P04839 whole entry, looked up): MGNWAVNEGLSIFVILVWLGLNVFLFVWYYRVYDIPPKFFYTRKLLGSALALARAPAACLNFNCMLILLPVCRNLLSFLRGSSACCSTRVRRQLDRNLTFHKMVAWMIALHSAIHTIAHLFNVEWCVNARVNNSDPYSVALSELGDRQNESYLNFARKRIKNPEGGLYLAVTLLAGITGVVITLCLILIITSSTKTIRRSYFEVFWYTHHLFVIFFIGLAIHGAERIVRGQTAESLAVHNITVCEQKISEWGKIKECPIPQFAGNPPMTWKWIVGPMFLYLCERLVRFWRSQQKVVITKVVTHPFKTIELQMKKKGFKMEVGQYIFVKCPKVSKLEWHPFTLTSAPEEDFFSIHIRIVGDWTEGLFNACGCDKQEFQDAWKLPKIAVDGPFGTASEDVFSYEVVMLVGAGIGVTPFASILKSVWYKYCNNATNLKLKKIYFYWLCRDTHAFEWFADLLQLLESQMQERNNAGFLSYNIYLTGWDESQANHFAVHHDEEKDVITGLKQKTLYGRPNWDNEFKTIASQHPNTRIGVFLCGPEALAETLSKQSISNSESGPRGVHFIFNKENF
NADPH oxidase 4 (Homo sapiens), sequence (Q9NPH5 whole entry, looked up): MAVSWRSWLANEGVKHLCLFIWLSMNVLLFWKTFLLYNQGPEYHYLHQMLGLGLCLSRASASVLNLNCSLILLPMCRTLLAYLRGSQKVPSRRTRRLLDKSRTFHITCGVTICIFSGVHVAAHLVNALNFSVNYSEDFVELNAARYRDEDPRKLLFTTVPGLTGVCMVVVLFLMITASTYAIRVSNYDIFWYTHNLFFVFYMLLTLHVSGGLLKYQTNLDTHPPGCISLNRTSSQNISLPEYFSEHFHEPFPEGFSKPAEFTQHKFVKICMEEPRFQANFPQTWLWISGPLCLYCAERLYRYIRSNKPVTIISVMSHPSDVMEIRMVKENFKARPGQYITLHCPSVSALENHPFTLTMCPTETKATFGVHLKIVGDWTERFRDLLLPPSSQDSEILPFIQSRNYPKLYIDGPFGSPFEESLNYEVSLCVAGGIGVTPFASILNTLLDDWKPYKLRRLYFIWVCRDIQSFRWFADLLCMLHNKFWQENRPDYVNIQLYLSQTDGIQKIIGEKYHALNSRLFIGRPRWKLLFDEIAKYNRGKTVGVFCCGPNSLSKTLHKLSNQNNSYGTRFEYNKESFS
Torsin-1A (Homo sapiens), sequence (O14656 whole entry, looked up): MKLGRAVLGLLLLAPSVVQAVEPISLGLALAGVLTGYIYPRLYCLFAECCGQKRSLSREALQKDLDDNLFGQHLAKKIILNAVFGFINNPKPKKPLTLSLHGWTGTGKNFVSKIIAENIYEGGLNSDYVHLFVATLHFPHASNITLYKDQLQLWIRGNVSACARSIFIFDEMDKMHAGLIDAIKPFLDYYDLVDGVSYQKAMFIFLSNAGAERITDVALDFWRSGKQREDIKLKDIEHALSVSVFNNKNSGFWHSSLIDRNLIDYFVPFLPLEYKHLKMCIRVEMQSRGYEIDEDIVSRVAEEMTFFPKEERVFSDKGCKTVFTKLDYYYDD
Streptavidin (Streptomyces avidinii), sequence (P22629 whole entry, looked up): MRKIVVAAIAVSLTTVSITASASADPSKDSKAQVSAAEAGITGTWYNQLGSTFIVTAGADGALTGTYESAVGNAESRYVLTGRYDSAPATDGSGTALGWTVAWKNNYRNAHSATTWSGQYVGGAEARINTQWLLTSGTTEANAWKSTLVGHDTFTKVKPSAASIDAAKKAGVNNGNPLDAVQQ

`CC(C)N1CC=CC23O[C@@H]4C=CCCOC(=O)C4[C@H]2C(=O)N(CCCCCCO)[C@@H]3C1=O` (stereo not given in full): the composite z-score in assay [1] was -0.952; in assay [6], -0.717; in [7], -0.003; in the assay with Torsin-1A (Homo sapiens) [8], -1.12; in the assay with Torsin-1A (Homo sapiens) [9], -1.57; in assay [10], 0.011. For the same compound, the composite z-score in [12] is -0.007. The z-score is 0.471 (inactive) in assay [2]; -0.454 (inactive) in [3]; -0.488 (inactive) in [4]; -0.905 (inactive) in assay [5]; 0.383 (inactive) in assay [11]; 0.156 (inactive) in assay [13]. For the same compound, the z-score in assay [14] is 0.405 (inactive); in assay [15], 0.799 (inactive); in assay [16], 0.647 (inactive); in [17], 0.342; in [18], 0.584 (inactive); in [19], -0.185 (inactive). This compound also came in with a z-score in [20] of 1.52.

Take `CCOC(=O)C1=CCC(c2cc3ccccc3[nH]2)NC1` (stereo not given): the composite z-score is 0.109 in assay [1]; 0.338 in assay [6]; 0.029 in [7]; 0.661 with Torsin-1A (Homo sapiens) [8]; 0.449 in the assay with Torsin-1A (Homo sapiens) [9]; -0.402 in assay [10]. Also, the composite z-score in [12] amounted to 0.3. Besides, the z-score in assay [2] is -2.83 (inactive); in assay [3], 0.756 (inactive); in assay [4], 0.369 (inactive); in [5], 0.464 (inactive); in assay [11], -0.92 (inactive); in assay [13] it was 6.29 (inactive). Besides, the z-score in assay [14] was 1.16 (inactive); in [15], 2.48 (inactive); in [16], 0.829 (inactive); in [17] it was 0.0315; in [18], -0.246 (inactive); in [19], 0.0972 (inactive). Besides, in [20], the z-score was 0.287.

For the compound `CC(CCN1CCc2nc(-c3ccccc3)c(-c3ccccc3)cc2C1)=NO[C@H](C)c1cn([C@@H]2COC[C@H]2O)nn1`, the composite z-score in assay [1] is 0.0025; in assay [6] it was -0.384; in [7], 0.0183; with Torsin-1A (Homo sapiens) [8] it was 1.01; with Torsin-1A (Homo sapiens) [9], 1.11; in assay [10], 0.572. In [12], this compound gave a composite z-score of 0.0026. In addition, the z-score was -0.615 (inactive) in [2]; -0.733 (inactive) in assay [3]; 0.983 (inactive) in assay [4]; -0.258 (inactive) in [5]; 0.548 (inactive) in [11]; 4.09 (inactive) in assay [13]. Besides, the z-score in assay [14] was 0.722 (inactive); in assay [15], 1.56 (inactive); in assay [16], 0.391 (inactive); in [17], 0.387; in assay [18], -2.96 (inactive); in assay [19] it was 0.289 (inactive). Also, the z-score in assay [20] is -0.331.

Turning to `C#CCCCON=C1C[C@@H](O)[C@@H](O)[C@@H]2[C@@H]3C(=O)N(Cc4ccccc4)C(=O)[C@@H]3CC[C@H]12`, the composite z-score in [1] is 0.203; in assay [6], 0.0194; in [7], -0.209; with Torsin-1A (Homo sapiens) [8], 0.289; with Torsin-1A (Homo sapiens) [9], -0.0292; in assay [10], 0.985. Moreover, the composite z-score in assay [12] was -0.111. Further, the z-score is -3.22 (inactive) in [2]; -1.13 (inactive) in assay [3]; 0.793 (inactive) in assay [4]; -0.645 (inactive) in assay [5]; 0.362 (inactive) in [11]; 1.38 (inactive) in [13]. For the same compound, the z-score in [14] was -0.506 (inactive); in [15], 0.659 (inactive); in assay [16] it was -1.29 (inactive); in assay [17], 0.69; in [18], 0.162 (inactive); in [19] it was 0.196 (inactive). This compound showed a z-score in [20] of -0.36.
